# Source: the supplement of paper PMC4466140
# B1: unnamed (peptide)
# chain: TKIRRRPQQPLTDFT
# B2: unnamed (peptide)
# chain: KFIPSRPAPKPPSSA
# B3: unnamed (peptide)
# chain: LKRITSPPLPPRADS
# Key:
# Assay in all cases: SPOT peptide array binding signal intensity (averaged, normalized) (arbitrary units (background-subtracted, floor 0; scale differs between SH3 domains)); higher = stronger binding of the SH3 domain to the peptide
# [1] = target: SpBzz1-D2
# Procedure: (§1)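 GST-tagged SH3 domains from S. cerevisiae (Sc), A. gossypii (Ag), C. albicans (Ca) and S. pombe (Sp) were incubated at 10 ug/ml overnight at 4 C on cellulose SPOT membranes carrying 292 synthetic 15-mer peptides mined from the S. cerevisiae proteome (cysteines replaced by serines). Binding was detected with anti-GST antibody, HRP secondary and chemiluminescence, quantified with Genespotter, and reported as normalized spot intensities averaged over biological replicates.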
# [2] = target: SpCyk3
# Procedure: as §1
# [3] = target: SpHof1
# Procedure: as §1
# [4] = target: SpHof1-2
# Procedure: as §1
# [5] = target: SpHof1-3
# Procedure: as §1
# [6] = target: SpHse1
# Procedure: as §1
# [7] = target: SpLsb1
# Procedure: as §1
# [8] = target: SpLsb4
# Procedure: as §1
# [9] = target: SpMyo1
# Procedure: as §1
# [10] = target: SpNbp2
# Procedure: as §1
# [11] = target: SpPex13
# Procedure: as §1
# [12] = target: SpRvs167
# Procedure: as §1
# [13] = target: SpSla1-D1-D2
# Procedure: as §1
# [14] = target: SpSla1-D3
# Procedure: as §1
# [15] = target: AgAbp1
# Procedure: as §1
# [16] = target: AgBbc1
# Procedure: as §1
# [17] = target: AgBem1-D1
# Procedure: as §1
# [18] = target: AgBzz1-D1
# Procedure: as §1
# [19] = target: AgBzz1-D2
# Procedure: as §1
# [20] = target: AgCyk3
# Procedure: as §1
# [21] = target: AgFus1
# Procedure: as §1
# [22] = target: AgHof1
# Procedure: as §1
# [23] = target: AgHse1
# Procedure: as §1
# [24] = target: AgLsb1
# Procedure: as §1
# [25] = target: AgLsb4
# Procedure: as §1
# [26] = target: AgMyo5
# Procedure: as §1
# [27] = target: AgNbp2
# Procedure: as §1
# [28] = target: AgRvs167
# Procedure: as §1
# [29] = target: AgSho1
# Procedure: as §1
# [30] = target: AgSla1-D1-D2
# Procedure: as §1
# [31] = target: AgSla1-D3
# Procedure: as §1
# [32] = target: CaAbp1-D1
# Procedure: as §1
# [33] = target: CaAbp1-D2
# Procedure: as §1
# [34] = target: CaBbc1
# Procedure: as §1
# [35] = target: CaBem1-D1
# Procedure: as §1
# [36] = target: CaBzz1-D1
# Procedure: as §1
# [37] = target: CaBzz1-D2
# Procedure: as §1
# [38] = target: CaCyk3
# Procedure: as §1
# [39] = target: CaFus1
# Procedure: as §1
# [40] = target: CaHof1
# Procedure: as §1
# [41] = target: CaHse1
# Procedure: as §1
# [42] = target: CaLsb1
# Procedure: as §1
# [43] = target: CaLsb4
# Procedure: as §1
# [44] = target: CaMyo5
# Procedure: as §1
# [45] = target: CaNbp2
# Procedure: as §1
# [46] = target: CaRvs167
# Procedure: as §1
# [47] = target: CaRvs167-3
# Procedure: as §1
# [48] = target: CaSho1
# Procedure: as §1
# [49] = target: CaSla1-D1-D2
# Procedure: as §1
# [50] = target: CaSla1-D3
# Procedure: as §1
# [51] = target: ScAbp1
# Procedure: as §1
# [52] = target: ScBbc1
# Procedure: as §1
# [53] = target: ScBem1-D1
# Procedure: as §1
# [54] = target: ScBzz1-D1
# Procedure: as §1
# [55] = target: ScBzz1-D2
# Procedure: as §1
# [56] = target: ScCyk3
# Procedure: as §1
# [57] = target: ScFus1
# Procedure: as §1
# [58] = target: ScHof1
# Procedure: as §1
# [59] = target: ScHse1
# Procedure: as §1
# [60] = target: ScLsb1
# Procedure: as §1
# [61] = target: ScLsb2
# Procedure: as §1
# [62] = target: ScLsb3
# Procedure: as §1
# [63] = target: ScLsb4
# Procedure: as §1
# [64] = target: ScMyo3
# Procedure: as §1
# [65] = target: ScMyo5
# Procedure: as §1
# [66] = target: ScNbp2
# Procedure: as §1
# [67] = target: ScPex13
# Procedure: as §1
# [68] = target: ScRvs167
# Procedure: as §1
# [69] = target: ScSho1
# Procedure: as §1
# [70] = target: ScSla1-D1-D2
# Procedure: as §1
# [71] = target: ScSla1-D3
# Procedure: as §1
# [72] = target: SpAbp1-D1
# Procedure: as §1
# [73] = target: SpBbc1
# Procedure: as §1
# [74] = target: SpBzz1-D1
# Procedure: as §1
binder,measurement,setting,value
B1,SPOT peptide array binding signal intensity,[1],≤ 0
same,SPOT peptide array binding signal intensity,[2],1.5
same,SPOT peptide array binding signal intensity,[3],65.5
same,SPOT peptide array binding signal intensity,[4],5.5
same,SPOT peptide array binding signal intensity,[5],164
same,SPOT peptide array binding signal intensity,[6],93
same,SPOT peptide array binding signal intensity,[7],5
same,SPOT peptide array binding signal intensity,[8],104
same,SPOT peptide array binding signal intensity,[9],8
same,SPOT peptide array binding signal intensity,[10],10.5
same,SPOT peptide array binding signal intensity,[11],1
same,SPOT peptide array binding signal intensity,[12],11.8
same,SPOT peptide array binding signal intensity,[13],1
same,SPOT peptide array binding signal intensity,[14],≤ 0
B2,SPOT peptide array binding signal intensity,[15],1640
same,SPOT peptide array binding signal intensity,[16],1210
same,SPOT peptide array binding signal intensity,[17],98
same,SPOT peptide array binding signal intensity,[18],70
same,SPOT peptide array binding signal intensity,[19],69.5
same,SPOT peptide array binding signal intensity,[20],≤ 0
same,SPOT peptide array binding signal intensity,[21],≤ 0
same,SPOT peptide array binding signal intensity,[22],26.2
same,SPOT peptide array binding signal intensity,[23],37
same,SPOT peptide array binding signal intensity,[24],674
same,SPOT peptide array binding signal intensity,[25],30.5
same,SPOT peptide array binding signal intensity,[26],1380
same,SPOT peptide array binding signal intensity,[27],11400
same,SPOT peptide array binding signal intensity,[28],5.5
same,SPOT peptide array binding signal intensity,[29],≤ 0
same,SPOT peptide array binding signal intensity,[30],51
same,SPOT peptide array binding signal intensity,[31],1
same,SPOT peptide array binding signal intensity,[32],1850
same,SPOT peptide array binding signal intensity,[33],1020
same,SPOT peptide array binding signal intensity,[34],1910
same,SPOT peptide array binding signal intensity,[35],1550
same,SPOT peptide array binding signal intensity,[36],1780
same,SPOT peptide array binding signal intensity,[37],1310
same,SPOT peptide array binding signal intensity,[38],46
same,SPOT peptide array binding signal intensity,[39],75
same,SPOT peptide array binding signal intensity,[40],≤ 0
same,SPOT peptide array binding signal intensity,[41],2.25
same,SPOT peptide array binding signal intensity,[42],≤ 0
same,SPOT peptide array binding signal intensity,[43],190
same,SPOT peptide array binding signal intensity,[44],24
same,SPOT peptide array binding signal intensity,[45],6170
same,SPOT peptide array binding signal intensity,[46],51
same,SPOT peptide array binding signal intensity,[47],2
same,SPOT peptide array binding signal intensity,[48],≤ 0
same,SPOT peptide array binding signal intensity,[49],1010
same,SPOT peptide array binding signal intensity,[50],65.5
same,SPOT peptide array binding signal intensity,[51],323
same,SPOT peptide array binding signal intensity,[52],716
same,SPOT peptide array binding signal intensity,[53],≤ 0
same,SPOT peptide array binding signal intensity,[54],87
same,SPOT peptide array binding signal intensity,[55],8
same,SPOT peptide array binding signal intensity,[56],1
same,SPOT peptide array binding signal intensity,[57],0.5
same,SPOT peptide array binding signal intensity,[58],1
same,SPOT peptide array binding signal intensity,[59],≤ 0
same,SPOT peptide array binding signal intensity,[60],51.8
same,SPOT peptide array binding signal intensity,[61],288
same,SPOT peptide array binding signal intensity,[62],982
same,SPOT peptide array binding signal intensity,[63],13
same,SPOT peptide array binding signal intensity,[64],2740
same,SPOT peptide array binding signal intensity,[65],1420
same,SPOT peptide array binding signal intensity,[66],8490
same,SPOT peptide array binding signal intensity,[67],2800
same,SPOT peptide array binding signal intensity,[68],396
same,SPOT peptide array binding signal intensity,[69],18
same,SPOT peptide array binding signal intensity,[70],1290
same,SPOT peptide array binding signal intensity,[71],769
same,SPOT peptide array binding signal intensity,[72],602
same,SPOT peptide array binding signal intensity,[73],110
same,SPOT peptide array binding signal intensity,[74],1050
same,SPOT peptide array binding signal intensity,[1],32.8
same,SPOT peptide array binding signal intensity,[2],≤ 0
same,SPOT peptide array binding signal intensity,[3],9.75
same,SPOT peptide array binding signal intensity,[4],9.25
same,SPOT peptide array binding signal intensity,[5],144
same,SPOT peptide array binding signal intensity,[6],140
same,SPOT peptide array binding signal intensity,[7],62
same,SPOT peptide array binding signal intensity,[8],865
same,SPOT peptide array binding signal intensity,[9],3260
same,SPOT peptide array binding signal intensity,[10],1060
same,SPOT peptide array binding signal intensity,[11],90
same,SPOT peptide array binding signal intensity,[12],319
same,SPOT peptide array binding signal intensity,[13],≤ 0
same,SPOT peptide array binding signal intensity,[14],≤ 0
B3,SPOT peptide array binding signal intensity,[15],20.5
same,SPOT peptide array binding signal intensity,[16],427
same,SPOT peptide array binding signal intensity,[17],59
same,SPOT peptide array binding signal intensity,[18],87.5
same,SPOT peptide array binding signal intensity,[19],82
same,SPOT peptide array binding signal intensity,[20],1
same,SPOT peptide array binding signal intensity,[21],2
same,SPOT peptide array binding signal intensity,[22],678
same,SPOT peptide array binding signal intensity,[23],49
same,SPOT peptide array binding signal intensity,[24],1010
same,SPOT peptide array binding signal intensity,[25],5100
same,SPOT peptide array binding signal intensity,[26],3.25
same,SPOT peptide array binding signal intensity,[27],22
same,SPOT peptide array binding signal intensity,[28],1890
same,SPOT peptide array binding signal intensity,[29],4
same,SPOT peptide array binding signal intensity,[30],≤ 0
same,SPOT peptide array binding signal intensity,[31],4.75
same,SPOT peptide array binding signal intensity,[32],134
same,SPOT peptide array binding signal intensity,[33],96
same,SPOT peptide array binding signal intensity,[34],1010
same,SPOT peptide array binding signal intensity,[35],24.5
same,SPOT peptide array binding signal intensity,[36],1940
same,SPOT peptide array binding signal intensity,[37],423
same,SPOT peptide array binding signal intensity,[38],25.5
same,SPOT peptide array binding signal intensity,[39],99.5
same,SPOT peptide array binding signal intensity,[40],4.25
same,SPOT peptide array binding signal intensity,[41],124
same,SPOT peptide array binding signal intensity,[42],1.5
same,SPOT peptide array binding signal intensity,[43],6040
same,SPOT peptide array binding signal intensity,[44],2.5
